# PubChem BioAssay (NCATS)
# Results filed as inconclusive are left out. The source made the active and inactive calls. Unless noted, calls come from the whole dose curve; as a rule, active = well fitted curve in the direction sought with a large enough effect; inconclusive = small, poorly fitted or top-dose-only effect, or another doubt; inactive = no such curve, though single readings can be large; an effect the other way counts as inactive or inconclusive.
# Columns and labels:
# [1] = qHTS Assay for Lipid Storage Modulators (AID 1519; calls by dose curve; for activity change, negative = inhibition: % is set by controls: 0 for no effect and ±100 for the full control effect); details: Drosophila S3 cells, BODIPY lipid droplet/cell ratio, laser cytometry, cells loaded with oleic acid
# Outline: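 Cells seeded at 5,000 per well were treated with compounds over a concentration series and loaded with oleic acid (400 uM, as added). Lipid droplet fluorescence (488 nm excitation, 500-530 nm channel) was read by laser-scanning cytometry and normalized to 20 uM Triacsin C.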
# [2] = molecular target: DNA dC->dU-editing enzyme APOBEC-3G (Homo sapiens) (UniProt Q9HC16); assay: qHTS for inhibitors of Vif-A3G interactions: Validation (AID 588379); note: 0% is about no effect
# Outline: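 HeLa cells stably expressing Vif and A3G-eYFP, 700 cells/well, incubated overnight at 37 deg C, then exposed to compound overnight at 37 deg C. Inhibition of Vif-mediated degradation read as increased yellow fluorescence (Ex 488/Em 500-530) by laser-scanning cytometry.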
# [3] = molecular target: Cytochrome P450 3A4 (Homo sapiens) (UniProt P08684); assay: qHTS Assay for Activators of Cytochrome P450 3A4 (AID 885); note: nearly all actives have a fitted effect of over 65% in size
# Outline: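 Steps: enzyme/substrate mix dispensed; compound added, 10 min RT; NADPH regeneration solution added, 60 min RT; luciferin detection buffer stops reaction; 20 min later luminescence measured.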
# [4] = molecular target: Cytochrome P450 3A4 (Homo sapiens) (UniProt P08684); assay: qHTS Assay for Inhibitors and Substrates of Cytochrome P450 3A4 (AID 884); note: nearly all actives have a fitted effect of over 50% in size; note: potency is the fitted concentration of half-maximal effect; for activity change, negative = inhibition: % is set by controls: 0 for no effect and ±100 for the full control effect
# Outline: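 20 nM human CYP3A4 with 25 uM Luciferin-PPXE (at KM) in 200 mM KPO4, preincubated 10 min with compound; NADPH regeneration started a 60 min RT reaction. Luciferin detected by luminescence, normalized to 57 uM ketoconazole as full inhibition.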
# [5] = Confirmation and Secondary Assay for Modulators of Hemoglobin Beta Chain Splicing at IVS2 654 locus (AID 910); note: % of control where 0% means no effect
# Outline: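 HeLa cells stably carrying EGFP interrupted by mutant beta-globin IVS2-654 intron (CMV-driven) were treated with compound for 2 days at 37C; corrected splicing was scored as total peak GFP intensity per well (488 nm excitation, 500-520 nm emission).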
# [6] = Confirmation and Secondary Assay for Modulators of Hemoglobin Beta Chain Splicing at IVS2 705 locus (AID 930);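 note: HeLa cells stably expressing the EGFP-705 splicing reporter; GFP fluorescence per well restored by corrected splicing of the IVS2-705 intron in EGFP; % of control where 0% means no effect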
# Outline: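 Read-out: total peak GFP fluorescence per well (488 nm excitation, 500-520 nm emission) by laser-scanning cytometry. Cells: HeLa EGFP-705 splicing reporter, 2 days compound exposure in Optimem/2% FCS.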
# [7] = molecular target: Bile acid receptor (Homo sapiens) (UniProt Q96RI1); assay: qHTS assay for small molecule agonists of farnesoid X receptor signaling (AID 588527; calls by dose curve;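 note: 0% = vehicle basal and 100% = reference agonist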); details: HEK293T FXR-UAS-bla, beta-lactamase ratio, 16 h; stronger effect = higher value
# Outline: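 Read-out: beta-lactamase reporter fluorescence with CCF4 substrate in GeneBLAzer FXR-UAS-bla HEK293T cells, after 16 h compound exposure at 37 C. Response scaled between DMSO basal (0%) and chenodeoxycholic acid at 100 uM (100%).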
# [8] = qHTS assay for small molecule antagonists of retinoid X receptor alpha signaling (AID 588546; active = well fitted inhibition curve with a large enough effect in the signal ratio, with a control signal flat, not every such curve was filed as active; the % refers to the signal ratio; note: potency is the fitted concentration of half-maximal effect;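 for max response: cells stimulated with 9-cis-retinoic acid as agonist; % is set by controls: 0 for no effect and ±100 for the full control effect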); details: HEK293T RXRa-UAS-bla, beta-lactamase ratio, antagonist mode; measured here: W530 green channel, cytotoxicity proxy
# Outline: (§1)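 Beta-lactamase reporter inhibition, read as CCF4 fluorescence ratio (ex 405, em 460/530 nm) after 2 h at RT. HEK293T UAS-bla cells, 2500/well, were stimulated with 9-cis-RA at 500 or 100 nM final alongside test compound for 18 h at 37 C.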
# [9] = molecular target: Retinoic acid receptor RXR-alpha (Homo sapiens) (UniProt P19793); assay: as above; details: HEK293T RXRa-UAS-bla, beta-lactamase ratio, antagonist mode
# Outline: as §1
# [10] = qHTS assay for small molecule activators of the p53 signaling pathway (AID 651743; active = well fitted activation curve with a large enough effect in the signal ratio, not every such curve was filed as active; the % refers to the signal ratio; note: potency is the fitted concentration of half-maximal effect); details: HCT-116 p53RE-bla, beta-lactamase FRET ratio, 16 h; activation: stronger effect = higher value
# Outline: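 p53RE-bla HCT-116 cells with a stably integrated beta-lactamase reporter under p53 response elements were plated, rested 5 hours at 37 C/5% CO2, then exposed to compounds in DMSO for 16 hours at 37 C. LiveBLAzer B/G FRET substrate was read after 2 hours at room temperature.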
# [11] = qHTS assay for small molecule activators of the nuclear factor-kappa B (NF-kB) signaling pathway (AID 651749; active = well fitted activation curve with a large enough effect in the signal ratio; the % refers to the signal ratio; note: % of control where 0% means no effect); details: NF-kB-bla ME-180 cells, beta-lactamase FRET ratio, 16 h; activation: stronger effect = higher value
# Outline: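 ME-180 cells stably carrying a beta-lactamase reporter under an NF-kB response element were exposed to compound or DMSO vehicle for 16 hr at 37C, 5% CO2. Pathway activation was read by FRET, since reporter expression disrupts FRET.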
# [12] = molecular target: Peroxisome proliferator-activated receptor alpha (Homo sapiens) (UniProt Q07869); assay: qHTS assay for small molecule agonists of the peroxisome proliferator-activated receptor alpha (PPARalpha) signaling pathway (AID 651778); details: PathHunter PPARalpha complementation, chemiluminescence, 6 h; stronger effect = higher value; note: % of control where 0% means no effect
# Outline: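 Cells plated at 2,000/well and held overnight at 37 C, 5% CO2, then compound added by pin tool for 6 hr; after PathHunter detection reagent and 60 min at room temperature, chemiluminescence from enzyme complementation was read.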
# [13] = qHTS assay for small molecule agonists of the antioxidant response element (ARE) signaling pathway measured by Nrf2-dependant transcriptional activity (AID 720636; active = well fitted curve in the direction sought with a large enough effect in the repeat runs; an effect the other way counts as inactive or inconclusive;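 note: HepG2 cells with an ARE-driven luciferase reporter; % of control where 0% means no effect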)
# Outline: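 HepG2 ARE-luc reporter line, 1% dialyzed FBS; 6 hr attachment at 37 C, compound pinned in, 16 hr at 37 C/5% CO2; ONE-Glo, 30 min RT, luminescence read.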
# [14] = molecular target: Cytochrome P450 2C9 (Homo sapiens) (UniProt P11712); assay: qHTS Assay for Inhibitors and Substrates of Cytochrome P450 2C9 (AID 883); note: potency is the fitted concentration of half-maximal effect; nearly all actives have a fitted effect of over 60% in size
# Outline: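 CYP2C9 deoxyluciferin hydroxylation, 37C, 60 min with NADPH regeneration; 10nM enzyme, 100uM Luciferin-H (KM). Glo detection reagent stopped reaction; luminescence normalized to sulphaphenazole (57uM) full inhibition.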
# [15] = measured here: cell count channel max response
# [16] = measured here: lipid channel max response
# DNA dC->dU-editing enzyme APOBEC-3G (Homo sapiens), sequence (Q9HC16 whole entry, looked up): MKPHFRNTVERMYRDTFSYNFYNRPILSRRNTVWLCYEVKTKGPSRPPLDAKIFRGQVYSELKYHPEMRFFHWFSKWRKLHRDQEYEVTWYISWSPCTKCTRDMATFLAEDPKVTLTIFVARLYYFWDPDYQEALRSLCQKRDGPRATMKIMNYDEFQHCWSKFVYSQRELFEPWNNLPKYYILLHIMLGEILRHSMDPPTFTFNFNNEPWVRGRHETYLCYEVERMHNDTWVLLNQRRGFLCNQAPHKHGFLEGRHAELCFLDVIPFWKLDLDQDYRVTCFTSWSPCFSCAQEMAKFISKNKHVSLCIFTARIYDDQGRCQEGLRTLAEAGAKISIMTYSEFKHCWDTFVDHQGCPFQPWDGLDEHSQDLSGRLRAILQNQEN
# Cytochrome P450 3A4 (Homo sapiens), sequence (P08684 whole entry, looked up): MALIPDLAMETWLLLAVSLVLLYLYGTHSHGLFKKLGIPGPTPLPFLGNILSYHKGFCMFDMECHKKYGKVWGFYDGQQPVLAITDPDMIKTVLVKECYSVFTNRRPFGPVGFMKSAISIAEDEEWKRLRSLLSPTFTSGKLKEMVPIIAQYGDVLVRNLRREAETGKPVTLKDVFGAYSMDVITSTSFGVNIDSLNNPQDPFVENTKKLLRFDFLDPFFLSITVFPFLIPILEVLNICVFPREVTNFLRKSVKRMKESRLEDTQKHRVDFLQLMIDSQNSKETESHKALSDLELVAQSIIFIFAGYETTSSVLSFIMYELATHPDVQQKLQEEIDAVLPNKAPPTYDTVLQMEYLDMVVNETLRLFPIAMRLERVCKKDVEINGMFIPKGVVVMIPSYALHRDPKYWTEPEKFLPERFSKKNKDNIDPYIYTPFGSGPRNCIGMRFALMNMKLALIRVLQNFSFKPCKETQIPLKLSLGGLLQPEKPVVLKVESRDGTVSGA
# Cytochrome P450 2C9 (Homo sapiens), sequence (P11712 whole entry, looked up): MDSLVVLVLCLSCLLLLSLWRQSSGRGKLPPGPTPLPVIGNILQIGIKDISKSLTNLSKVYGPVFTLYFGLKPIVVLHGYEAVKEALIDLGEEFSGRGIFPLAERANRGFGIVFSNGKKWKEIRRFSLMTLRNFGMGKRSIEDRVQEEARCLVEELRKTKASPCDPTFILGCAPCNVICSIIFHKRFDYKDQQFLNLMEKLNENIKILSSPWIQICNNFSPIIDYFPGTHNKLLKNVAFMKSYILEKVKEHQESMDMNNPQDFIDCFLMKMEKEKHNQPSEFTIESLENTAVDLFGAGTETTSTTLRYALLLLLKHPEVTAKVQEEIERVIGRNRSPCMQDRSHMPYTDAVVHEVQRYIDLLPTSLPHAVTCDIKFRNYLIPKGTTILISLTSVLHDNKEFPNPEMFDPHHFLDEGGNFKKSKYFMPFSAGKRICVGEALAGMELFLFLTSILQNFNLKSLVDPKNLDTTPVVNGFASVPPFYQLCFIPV
# Retinoic acid receptor RXR-alpha (Homo sapiens), sequence (P19793 whole entry, looked up): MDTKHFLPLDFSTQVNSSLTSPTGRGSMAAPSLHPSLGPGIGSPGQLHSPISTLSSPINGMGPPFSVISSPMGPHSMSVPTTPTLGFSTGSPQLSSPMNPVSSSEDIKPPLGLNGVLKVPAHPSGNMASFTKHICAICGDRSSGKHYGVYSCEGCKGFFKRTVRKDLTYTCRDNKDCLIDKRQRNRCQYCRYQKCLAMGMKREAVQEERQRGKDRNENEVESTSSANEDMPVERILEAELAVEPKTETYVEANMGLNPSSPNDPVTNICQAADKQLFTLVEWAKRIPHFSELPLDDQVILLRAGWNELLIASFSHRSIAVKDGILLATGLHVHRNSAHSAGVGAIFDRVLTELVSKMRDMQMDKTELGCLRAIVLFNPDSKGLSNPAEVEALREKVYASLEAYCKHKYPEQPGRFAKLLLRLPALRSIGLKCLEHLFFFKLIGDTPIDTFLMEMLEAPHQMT
# Peroxisome proliferator-activated receptor alpha (Homo sapiens), sequence (Q07869 whole entry, looked up): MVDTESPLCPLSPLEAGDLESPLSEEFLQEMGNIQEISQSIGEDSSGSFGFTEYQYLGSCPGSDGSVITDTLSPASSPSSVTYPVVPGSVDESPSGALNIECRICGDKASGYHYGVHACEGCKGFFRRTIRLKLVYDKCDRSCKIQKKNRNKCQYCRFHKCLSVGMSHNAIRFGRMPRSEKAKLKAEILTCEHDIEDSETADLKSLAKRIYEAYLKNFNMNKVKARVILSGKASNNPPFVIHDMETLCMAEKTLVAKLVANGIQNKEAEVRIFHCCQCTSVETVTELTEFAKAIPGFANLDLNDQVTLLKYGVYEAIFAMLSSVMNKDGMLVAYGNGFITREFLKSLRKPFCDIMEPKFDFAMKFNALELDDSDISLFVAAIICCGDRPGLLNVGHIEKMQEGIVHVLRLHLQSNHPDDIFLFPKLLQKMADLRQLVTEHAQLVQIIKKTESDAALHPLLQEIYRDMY
# Bile acid receptor (Homo sapiens), sequence (Q96RI1 whole entry, looked up): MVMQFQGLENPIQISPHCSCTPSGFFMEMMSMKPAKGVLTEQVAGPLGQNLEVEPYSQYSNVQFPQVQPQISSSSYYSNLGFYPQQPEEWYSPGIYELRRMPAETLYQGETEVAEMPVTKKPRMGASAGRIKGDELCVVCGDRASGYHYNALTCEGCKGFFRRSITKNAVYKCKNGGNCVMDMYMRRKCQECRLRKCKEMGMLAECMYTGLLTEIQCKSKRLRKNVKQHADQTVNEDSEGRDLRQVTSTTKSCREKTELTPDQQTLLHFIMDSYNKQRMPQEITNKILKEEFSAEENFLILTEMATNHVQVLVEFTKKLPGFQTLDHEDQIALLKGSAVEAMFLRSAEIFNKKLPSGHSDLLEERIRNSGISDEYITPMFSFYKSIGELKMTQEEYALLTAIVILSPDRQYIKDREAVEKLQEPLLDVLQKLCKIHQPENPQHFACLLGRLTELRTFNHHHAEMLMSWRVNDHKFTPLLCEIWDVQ
structure (smiles),measurement,setting,value
O=c1ccc2cc(OC3OC(CO)C(O)C(O)C3O)c(O)cc2o1 (configuration not stated),"activity change, negative = inhibition",[1]; at 57.5 µM (top of the series),-4.17% (inactive)
same,max response,[1]; [15],-25.8%
same,max response,[1]; [16],-27.2%
same,outcome,[2],inactive
O=C1CC2OCC=C3CN4CC[C@]56c7ccccc7N1[C@H]5[C@H]2C3C[C@H]46 (some centres not stated),"activity change, negative = inhibition",[1]; at 57.5 µM (top of the series),9.09% (inactive)
same,max response,[1]; [15],14.5%
same,max response,[1]; [16],20.7%
same,outcome,[2],inactive
CCN1C[C@@]2(COC)C3[C@@H](OC)C4[C@@H]1[C@@]3(C1C[C@@]3(O)[C@H](OC(=O)c5ccccc5)C1[C@]4(OC(C)=O)[C@@H](O)[C@@H]3OC)[C@@H](OC)C[C@H]2O (some centres not stated),Potency,[3],inactive
same,"activity change, negative = inhibition",[1]; at 57.5 µM (top of the series),0.0984% (inactive)
same,max response,[1]; [15],-8.1%
same,max response,[1]; [16],-8.3%
same,outcome,[2],inactive
C#CCOS(=O)OC1CCCCC1Oc1ccc(C(C)(C)C)cc1 (configuration not stated),Potency,[4],inactive
same,Potency,[5],inactive
same,Potency,[6],inactive
same,"activity change, negative = inhibition",[1]; at 57.5 µM (top of the series),5.08% (inactive)
same,max response,[1]; [15],0.489%
same,max response,[1]; [16],8.3%
same,activation,[7],6.98% (inactive)
same,max response,[8],24.4%
same,Potency,[9],7.08 µM (active)
same,Potency,[10],5.62 µM (active)
same,activation,[11],7.07% (inactive)
same,max response,[12],-1.77% (inactive)
same,outcome,[13],inactive
C=C(C)C1CNC(C(=O)O)C1CC(=O)O (configuration not stated),Potency,[4],inactive
same,Potency,[5],inactive
same,"activity change, negative = inhibition",[1]; at 57.5 µM (top of the series),6.75% (inactive)
same,max response,[1]; [15],5.93%
same,max response,[1]; [16],13%
COc1cc([C@H]2c3cc4c(cc3[C@@H](O)[C@@H]3COC(=O)[C@H]23)OCO4)cc(OC)c1OC,Potency,[14],1.26 µM (active)
same,"activity change, negative = inhibition",[1]; at 25.7 µM (top of the series),-6.44% (inactive)
same,max response,[1]; [15],-10.2%
same,max response,[1]; [16],-15%
C=C1C/C(=C/C)C(=O)O[C@@H]2CCN3CC=C(COC(=O)[C@]1(C)O)[C@@H]23,Potency,[3],inactive
same,"activity change, negative = inhibition",[1]; at 57.5 µM (top of the series),3.16% (inactive)
same,max response,[1]; [15],6.54%
same,max response,[1]; [16],10.1%
same,outcome,[2],inactive
C[C@H]1C(=O)O[C@H]2CCN3CC=C(COC(=O)[C@](C)(O)[C@@]1(C)O)C23 (some centres not stated),Potency,[4],inactive
same,"activity change, negative = inhibition",[1]; at 57.5 µM (top of the series),-4.35% (inactive)
same,max response,[1]; [15],5.67%
same,max response,[1]; [16],3.38%
same,outcome,[2],inactive
CCC12CCCN3CCC4(c5ccc(OC)c(O)c5N(C(C)=O)C4CC1)C32 (configuration not stated),Potency,[4],15.8 µM (active)
same,Potency,[3],inactive
same,"activity change, negative = inhibition",[1]; at 57.5 µM (top of the series),-0.564% (inactive)
same,max response,[1]; [15],14.6%
same,max response,[1]; [16],12.8%
same,outcome,[2],inactive
CC1(C)C(=O)C=C[C@@]2(C)C1CC(O)[C@]1(C)C2CC[C@@]2(C)C(c3ccoc3)OC(=O)C3O[C@]312 (some centres not stated),Potency,[4],3.98 µM (active)
same,Potency,[3],inactive
same,Potency,[5],inactive
same,"activity change, negative = inhibition",[1]; at 57.5 µM (top of the series),-4.48% (inactive)
same,max response,[1]; [15],13.8%
same,max response,[1]; [16],11.5%
